“And” between values parts separate entries of the source, which are not always exact repeats. Equal entries are not always repeated. The whole screen tested about 5,500 compounds, of which about 2,000 (36%) were called active. Roughly 18% stayed inconclusive and do not appear here. No stated cut-off is given here; in the data, active means normalized growth mostly below about 0.91 (no sharp cut-off); inconclusive means no clear call, values can overlap the other calls; inactive means mostly above about 0.92. The list shows a part of the results.
Assay: chemical genetic growth profiling, strain panel (AID 1159580);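 further: tested at 20 µM; growth read once vehicle control cultures reached saturation at 30 °C; 1 = growth at the plate median or of vehicle wells; lower values mean less growth of the strain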
Settings: S. cerevisiae deletion strains, growth OD

Measured: normalized growth

CC(C)=CCc1c(O)cc2oc(C)cc(=O)c2c1O
inactive: locus YAL013W, strain DEP1, active compounds read low 0.96 | locus YAL021C, strain ccr4, active compounds read low 1.01 | locus YAL026C, strain drs2, active compounds read low 0.977 | locus YAL030W, strain snc1, active compounds read low 0.986 | locus YBL061C, strain skt5, active compounds read low 0.973 | locus YBR009C, strain hhf1, active compounds read low 0.984 | locus YBR021W, strain FUR4, active compounds read low 0.998 | locus YBR023C, strain chs3, active compounds read low 0.953 | locus YBR171W, strain sec66, active compounds read low 0.973 | locus YBR229C, strain ROT2, active compounds read low 1.01 | locus YBR231C, strain swc5, active compounds read low 0.98 | locus YBR279W, strain paf1, active compounds read low 0.982 | locus YCL011C, strain gbp2, active compounds read low 0.975 | locus YCL016C, strain dcc1, active compounds read low 0.969 | locus YCL029C, strain bik1, active compounds read low 0.986 | locus YCL061C, strain MRC1, active compounds read low 0.973 | locus YCL069W, strain vba3, active compounds read low 1.01 | locus YCR088W, strain abp1, active compounds read low 0.957 | locus YDL005C, strain med2, active compounds read low 0.981 | locus YDL035C, strain GPR1, active compounds read low 0.912 | locus YDL040C, strain nat1, active compounds read low 0.986 | locus YDL074C, strain BRE1, active compounds read low 0.947 | locus YDL101C, strain DUN1, active compounds read low 0.993 | locus YDL185W, strain tfp1, active compounds read low 0.98 | locus YDL192W, strain arf1, active compounds read low 0.93 | locus YDR001C, strain nth1, active compounds read low 0.976 | locus YDR069C, strain doa4, active compounds read low 1 | locus YDR137W, strain rgp1, active compounds read low 0.855 | locus YDR159W, strain sac3, active compounds read low 0.983 | locus YDR162C, strain NBP2, active compounds read low 0.903 | locus YDR297W, strain sur2, active compounds read low 0.973 | locus YDR318W, strain mcm21, active compounds read low 0.929 | locus YDR334W, strain swr1, active compounds read low 0.985 | locus YDR335W, strain msn5, active compounds read low 0.972 | locus YDR388W, active compounds read low 0.977 | locus YDR392W, strain spt3, active compounds read low 0.87 | locus YDR502C, strain sam2, active compounds read low 0.963 | locus YEL003W, strain gim4, active compounds read low 0.976 | locus YEL037C, strain rad23, active compounds read low 0.993 | locus YEL061C, strain CIN8 (second series), active compounds read low 0.979 | locus YEL061C, strain CIN8, active compounds read low 1 | locus YER015W, strain faa2, active compounds read low 0.983 | locus YER016W, strain bim1, active compounds read low 0.965 | locus YER110C, active compounds read low 0.989 | locus YER111C, strain swi4, active compounds read low 1 | locus YER155C, strain BEM2 (second series), active compounds read low 0.973 | locus YER155C, strain BEM2, active compounds read low 0.992 | locus YER167W, strain BCK2, active compounds read low 0.932 | locus YFR010W, strain ubp6, active compounds read low 0.98 | locus YGL078C, strain dbp3, active compounds read low 0.987 | locus YGL167C, strain pmr1, active compounds read low 0.996 | locus YGL173C, strain kem1, active compounds read low 0.985 | locus YGL227W, strain vid30, active compounds read low 0.968 | locus YGL240W, strain doc1, active compounds read low 0.968 | locus YGL248W, strain PDE1, active compounds read low 0.965 | locus YGL253W, strain hxk2, active compounds read low 0.964 | locus YGR078C, strain PAC10, active compounds read low 0.959 | locus YGR135W, strain pre9, active compounds read low 1 | locus YGR252W, strain gcn5, active compounds read low 0.878 | locus YHR027C, strain rpn1, active compounds read low 0.999 | locus YHR030C, strain SLT2, active compounds read low 1 and 0.999 | locus YHR079C, strain IRE1 (second series), active compounds read low 1 | locus YHR079C, strain IRE1, active compounds read low 0.971 | locus YHR094C, strain hxt1, active compounds read low 0.999 | locus YHR129C, strain ARP1, active compounds read low 0.987 | locus YIL066C, strain RNR3, active compounds read low 0.95 | locus YIL073C, strain SPO22, active compounds read low 1.01 | locus YIR030C, strain dcg1, active compounds read low 0.988 | locus YJL092W, strain hpr5, active compounds read low 0.975 | locus YJL095W, strain BCK1 (second series), active compounds read low 0.97 | locus YJL095W, strain BCK1, active compounds read low 0.928 and 0.969 | locus YJL115W, strain asf1, active compounds read low 0.984 | locus YJL129C, strain trk1, active compounds read low 0.951 | locus YJL134W, strain LCB3, active compounds read low 1 | locus YJL154C, strain vps35, active compounds read low 0.983 | locus YJL164C, strain tpk1, active compounds read low 0.929 | locus YJL166W, strain qcr8, active compounds read low 0.972 | locus YJL168C, strain set2, active compounds read low 0.999 | locus YJL187C, strain SWE1 (second series), active compounds read low 0.966 | locus YJL187C, strain SWE1, active compounds read low 0.98
active: locus YDR101C, strain arx1, active compounds read low 0.907 | locus YDR195W, strain ref2 1.16 [resistant] | locus YGL086W, strain mad1, active compounds read low 0.915 | locus YHR013C, strain ard1, active compounds read low 1.21 [resistant] | locus YHR142W, strain chs7, active compounds read low 0.851 | locus YHR200W, strain rpn10, active compounds read low 0.915 | locus YIL125W, strain kgd1, active compounds read low 0.904

From PubChem BioAssay AID1159580 (chemical genetic matrix, 2015)
